In test [1] the target is Cellular tumor antigen p53 (Homo sapiens) (UniProt P04637). Briefly: Primary qHTS for small molecule compounds that upregulate eGFP-tagged delta133p53alpha (in N-terminal) cells. (AID 2060322).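 Further: series mostly up to about 56 µM; 0% = DMSO vehicle and 100% = reference activator; nearly all actives have a fitted effect of over 75% in size.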 The conditions noted are these: NCI-H358 eGFP-delta133p53alpha fluorescence, 24 h; activation: stronger effect = higher value. A digest of the protocol:
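NCI-H358 cells pre-induced 24 h with 10 ng/ml doxycycline to express N-terminal eGFP-delta133p53alpha, then dosed 24 h at 37C without doxycycline; fixed, Hoechst-stained, GFP intensity by laser scanning cytometry, normalized to DMSO (0%) and 57.5 uM 5-azacytidine (100%).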

For test [2] the target is unchanged. Put plainly: Primary qHTS for small molecule compounds that upregulate eGFP-tagged delta133p53alpha (in C-terminal) cells. (AID 2060324). Further: potency means the concentration at half of the fitted maximal effect. A digest of the protocol:
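C-terminal eGFP-tagged delta133p53alpha NCI-H358 line; dox-induced (100 ng/ml, 24 h) then plated without dox; compounds pinned in titration, 24 h 37 °C/5% CO2; PFA fix, Hoechst nuclei; GFP by LSC.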
A general note: qHTS replaces the single test concentration by a dilution series.

A short description of test [3]: qHTS for Inhibitors of the Aldehyde Dehydrogenase Family (ALDH1A2, ALDH1A3, ALDH2, ALDH3A1) (AID 2061307). Further: nearly all actives have a fitted effect of over 50% in size.
Test [4] has as its target Retinaldehyde dehydrogenase 3 (Homo sapiens) (UniProt P47895). Put plainly: qHTS for Inhibitors of the Aldehyde Dehydrogenase Family (ALDH1A3) Confirmatory screens (AID 2061311). Further: nearly all actives have a fitted effect of over 60% in size. Further: potency means the concentration at half of the fitted maximal effect.
Test [5] deals with Aldehyde dehydrogenase, mitochondrial (Homo sapiens) (UniProt P05091). Put plainly: qHTS for Inhibitors of the Aldehyde Dehydrogenase Family (ALDH2) Validation screens (AID 2061302; active means well fitted inhibition curve with a large enough effect; title and protocol of this record describe different tests;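 further: plate controls were DMSO vehicle for no effect and maximal DPI positive control response for full effect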).
Test [6] has as its target Aldehyde dehydrogenase 1A1 (Homo sapiens) (UniProt P00352). Briefly: qHTS for Inhibitors of the Aldehyde Dehydrogenase Family (ALDH1A1) Confirmatory screens (AID 2061316). Further: nearly all actives have a fitted effect of over 65% in size. Further: potency means the concentration at half of the fitted maximal effect.
Test [7] has as its target Retinaldehyde dehydrogenase 3 (Homo sapiens) (UniProt P47895). Put plainly: qHTS for Inhibitors of the Aldehyde Dehydrogenase Family (ALDH1A3) Validation screen (AID 2061312). Further: on the % scale 0 is the no-effect control and ±100 the full control effect; nearly all actives have a fitted effect of over 45% in size.
The nature of test [8]: BET inhibitor-based combinations targeting novel dependencies in MECOM-rearranged (r) AML: HNT-34 cell line (AID 2202234). Further: nearly all actives have a fitted effect of over 35% in size. Further: potency means the concentration at half of the fitted maximal effect. The procedure, abridged:
(§1)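 Cells at 500/well were exposed for 48 hr to MIPE v5.0 drugs as 11-point dose curves. Viability was read by CellTiter-Glo luminescence and normalized to DMSO and empty-well controls. Activity was expressed as AUC and per-cell-line Z-AUC.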

Test [9] can be described thus: BET inhibitor-based combinations targeting novel dependencies in MECOM-rearranged (r) AML: UCSD-AML1 cell line (AID 2202235).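 Further: series mostly up to about 46 µM; plate controls were DMSO vehicle wells for no effect and blank wells for full effect; nearly all actives have a fitted effect of over 40% in size.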 The procedure, abridged:
as §1

In test [10] the target is Aldehyde dehydrogenase, mitochondrial (Homo sapiens) (UniProt P05091). Put plainly: qHTS for Inhibitors of the Aldehyde Dehydrogenase Family (ALDH2) Confirmatory screens (AID 2061303; active means well fitted inhibition curve with a large enough effect; title and protocol of this record describe different tests; further: on the % scale 0 is the no-effect control and ±100 the full control effect; nearly all actives have a fitted effect of over 45% in size).
For test [11], the target named is Retinal dehydrogenase 2 (Homo sapiens) (UniProt O94788). Briefly: qHTS for Inhibitors of the Aldehyde Dehydrogenase Family (ALDH1A2) Confirmation screens (AID 2061314). Further: nearly all actives have a fitted effect of over 65% in size. Further: potency means the concentration at half of the fitted maximal effect.
Test [12] is described as follows: BET inhibitor-based combinations targeting novel dependencies in MECOM-rearranged (r) AML: SET-2 cell line (AID 2202231).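 Further: plate controls were DMSO treated cells for no effect and wells without cells for full effect; nearly all actives have a fitted effect of over 35% in size.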 Conditions: SET-2 AML cells viability, CellTiter-Glo luminescence, 48 h; viability: stronger effect = lower value, series mostly up to about 46 µM. The procedure, abridged:
(§2)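 AML cell lines seeded at 500 cells/well, treated with 11-point dose curves for 48 h. Viability by CellTiter-Glo luminescence, normalised to DMSO and empty wells; activity expressed as AUC and per-cell-line Z-transformed AUC.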

Test [13] can be described thus: BET inhibitor-based combinations targeting novel dependencies in MECOM-rearranged (r) AML: OCI-AML3 cell line (AID 2202232).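 Further: series mostly up to about 46 µM; plate controls were DMSO vehicle wells for no effect and wells without cells for full effect; nearly all actives have a fitted effect of over 35% in size.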 Conditions: Potency: OCI-AML3 viability. The procedure, abridged: as §2
Test [14] in a line: BET inhibitor-based combinations targeting novel dependencies in MECOM-rearranged (r) AML: MV-4-11 cell line (AID 2202233).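 Further: plate controls were DMSO for no effect and blank wells for full effect; nearly all actives have a fitted effect of over 45% in size.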 The procedure, abridged: as §1
A short description of test [15]: BET inhibitor-based combinations targeting novel dependencies in MECOM-rearranged (r) AML: AML-191 cell line (AID 2202236;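 further: plate controls were vehicle wells for no effect and wells without cells for full effect; nearly all actives have a fitted effect of over 35% in size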). The procedure, abridged:
as §2

Test [16] in a line: BET inhibitor-based combinations targeting novel dependencies in MECOM-rearranged (r) AML: AML-194 cell line (AID 2202237;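 further: plate controls were vehicle wells for no effect and wells without cells for full effect; nearly all actives have a fitted effect of over 40% in size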). A digest of the protocol:
as §2

The target of test [17] is Aldehyde dehydrogenase, mitochondrial (Homo sapiens) (UniProt P05091). Briefly: qHTS for Inhibitors of the Aldehyde Dehydrogenase Family (ALDH2) Primary screen (AID 2061308).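 Further: plate controls were vehicle for no effect and reference inhibitor for full effect; nearly all actives have a fitted effect of over 55% in size.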
Test [18] has as its target Retinaldehyde dehydrogenase 3 (Homo sapiens) (UniProt P47895). Briefly: qHTS for Inhibitors of the Aldehyde Dehydrogenase Family (ALDH1A3) Primary screen (AID 2061315).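 Further: plate controls were DMSO vehicle for no effect and reference inhibitor for full effect.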

“And” between values parts separate entries of the source, which are not always exact repeats. Equal values may be shown once. Inconclusive results are not listed. Values without a mark were called inactive. The source made the active and inactive calls. Unless noted, the call rests on the fitted dose curve; in most records, active means well fitted curve in the direction sought with a large enough effect; inconclusive means small, poorly fitted or top-dose-only effect, or another doubt; inactive means no such curve, though single readings can be large; an effect the other way counts as inactive or inconclusive.

Cellular tumor antigen p53 (Homo sapiens), sequence (P04637 whole entry, looked up): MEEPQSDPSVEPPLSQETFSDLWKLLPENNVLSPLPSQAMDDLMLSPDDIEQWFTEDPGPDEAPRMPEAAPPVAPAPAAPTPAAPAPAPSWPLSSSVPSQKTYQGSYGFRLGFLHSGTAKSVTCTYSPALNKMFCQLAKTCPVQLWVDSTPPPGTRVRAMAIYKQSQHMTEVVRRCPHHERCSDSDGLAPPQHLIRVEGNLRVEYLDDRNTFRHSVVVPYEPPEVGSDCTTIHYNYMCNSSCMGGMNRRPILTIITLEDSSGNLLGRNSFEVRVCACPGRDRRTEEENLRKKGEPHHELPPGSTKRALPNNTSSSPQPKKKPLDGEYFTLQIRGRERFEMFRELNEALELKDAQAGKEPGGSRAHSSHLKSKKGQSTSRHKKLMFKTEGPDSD

Turning to `Cn1ncc(S(=O)(=O)Cc2ccccc2)c(Br)c1=O`, the activation in test [1] is -32.8%. Moreover, the Potency entry in test [2] and in test [3] was “inactive” throughout.

As to `N#C/C(=C\c1ccc(O)c(O)c1)C(=O)NCCCNC(=O)/C(C#N)=C/c1ccc(O)c(O)c1`, the activation in [1] is -33.4%. For the same compound, the Potency entry in test [2] is “inactive”. The Potency in [4] is 2.83 µM (active).

On to `O=C1NC(c2cccc([N+](=O)[O-])c2)=CCN1c1ccccc1O`, for which the activation in test [1] was 5.67% and -12.4%. The Potency entry in test [2], in [5] and in test [6] was “inactive” in each case.

On to `O=C(O)Cc1ccc(O)c(O)c1`, for which the activation in test [1] was 10.9%. The Potency result in test [2] and in test [3] was “inactive” throughout. The Potency in test [6] is 14.2 µM (active).

As to `CCn1cc(C(=O)O)c(=O)c2cc3c(cc21)OCO3`, in test [1], the activation was 2.82% and -18.3%. In addition, the Potency result in test [2] and in [7] was “inactive” throughout.

Regarding `Cc1oncc1C(=O)Nc1ccc(C(F)(F)F)cc1`, in test [1], the activation was -3.35% and -18.5% and -19%. The Potency result in test [2], in [5] and in test [9] was “inactive” in each case. In addition, the Potency in [8] is 16.6 µM (active).

As for `O=C(c1cc(O)c(O)c([N+](=O)[O-])c1)c1ccccc1F`, the activation in test [1] was -61.3%. For the same compound, the Potency result in [2], in test [10] and in test [11] was “inactive” each time. Moreover, the Potency in [4] was 3.18 µM (active); in test [6], 12.7 µM (active).

For orientation: viability means a read-out of living cells in per cent, often relative to untreated cells. As for `CC[N+](CC)(CC)CCOc1cccc(OCC[N+](CC)(CC)CC)c1OCC[N+](CC)(CC)CC`, the activation in test [1] was -9.51% and 5.08% and -25.7%. The Potency entry in test [2], in [5], in [13], in [14], in test [8] and in [9] was “inactive” each time. The Potency result in test [15] and in test [16] was “inactive” throughout. In addition, in test [12], the viability is 113%.

Take `COc1cc(/C=C(\C#N)C(=O)c2ccc(O)c(O)c2)cc(I)c1O`: the activation in [1] is 0.259%. Also, the Potency in test [2] is 16.9 µM (active); in test [3], 4 µM (active); in test [4] it was 8.96 µM (active); in test [11], 12.7 µM (active).

As for `COc1ccccc1N1CCN(CCN2C(=O)CC3(CCCC3)CC2=O)CC1`, the activation in [1] is 3.57% and -22.5%. The Potency entry in [2], in test [10], in test [3], in test [17], in [4] and in test [11] was “inactive” each time. Also, the Potency result in test [18] is “inactive”.

In the case of `Nc1nc(N)c2nc(CNc3ccc(C(=O)NC(CCC(=O)O)C(=O)O)cc3)cnc2n1` (stereo not given), the activation in [1] is 25.1% and -8.03%. Also, the Potency entry in test [2], in [5], in [13], in test [14], in [8] and in test [15] was “inactive” each time. In addition, the Potency result in test [16] is “inactive”. The viability in [12] is 90.9%.

With `Cn1c(=O)c2[nH]c(-c3ccc(S(=O)(=O)O)cc3)nc2n(C)c1=O`, the activation in test [1] was 1.02%. The Potency result in test [2], in [10], in [3], in [4], in test [7] and in test [11] was “inactive” in each case. The Potency entry in test [6] was “inactive”.

In the case of `Oc1ccc(C2CNCCc3c2cc(O)c(O)c3Cl)cc1` (stereo not given), the activation in test [1] was -18.2% and -20.9% and -11.7%. The Potency entry in test [2], in test [5], in [13], in test [14], in test [8] and in [9] was “inactive” each time. Also, the Potency result in test [16] was “inactive”. In addition, the viability in test [12] is 108%.

For `Oc1ccccc1O`, in test [1], the activation is -3.18%. Further, the Potency result in test [2], in [5] and in [11] was “inactive” throughout. For the same compound, the Potency in test [6] is 11.3 µM (active).

As for `CN1C(C(=O)Nc2ccccn2)=C(O)c2ccccc2S1(=O)=O`, the activation in [1] is -0.565% and -12.3% and -20.6%. Besides, the Potency entry in [2], in test [5], in [13], in [14], in test [8] and in test [9] was “inactive” throughout. For the same compound, in test [16], the Potency result is “inactive”. Moreover, in test [12], the viability is 105%.

Consider `O=c1ccc2ccc(O)c(O)c2o1`, for which, in test [1], the activation was 0.546% and -34.3%. For the same compound, the Potency entry in test [2] and in [11] was “inactive” throughout. In addition, the Potency in [4] was 8.96 µM (active).

Take `CCCCC#Cc1nc(NC)c2ncn([C@@H]3O[C@H](CO)[C@@H](O)[C@H]3O)c2n1`: in [1], the activation is -3.87%. The Potency entry in test [2], in test [10], in [3], in test [11] and in test [6] was “inactive” throughout.

As to `C[N+](C)(C)CCOC(=O)CCC(=O)OCC[N+](C)(C)C`, the activation in [1] is -8.47%. The Potency entry in test [2], in test [10], in [3], in test [4], in [11] and in test [6] was “inactive” each time.

On to `COc1ccccc1OCC(O)CN1CCN(CC(=O)Nc2c(C)cccc2C)CC1` (stereo not given), for which the activation in test [1] was -19.2% and 6.83% and -14.1%. Besides, the Potency entry in test [2], in test [5], in [14], in test [15] and in test [16] was “inactive” each time. Further, in test [12], the viability was 110%.

In the case of `C[C@@H](N)C1CCC(C(=O)Nc2ccncc2)CC1` (stereo not given in full), the activation in test [1] was -43.5% and -9.78%. Moreover, the Potency result in test [2], in test [5], in test [13], in [8], in test [9] and in [15] was “inactive” each time. In addition, the viability in test [12] is 110%.

With `Cc1c(OCC(F)(F)F)ccnc1CS(=O)c1nc2ccccc2[nH]1` (stereo not given), the activation in [1] is 8.47% and 28.3%. The Potency entry in test [2], in test [5], in test [8], in test [9], in test [15] and in test [16] was “inactive” each time.

(Values after PubChem BioAssay (NCATS).)
